The nature of assay [1]: qHTS assay for small molecules that induce genotoxicity in human embryonic kidney cells expressing luciferase-tagged ATAD5 (AID 651632). Note: nearly all actives have a fitted effect of over 15% in size. Note: potency is the fitted concentration of half-maximal effect. The method in brief: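 DMSO vehicle served as the control. HEK293T reporter cells, 16 hr at 37C, then 30 min Amplite at room temperature; ATAD5 induction is measured as luciferase activity.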
The nature of assay [2]: qHTS assay for small molecules that induce genotoxicity in human embryonic kidney cells expressing luciferase-tagged ATAD5 - cell viability (AID 651634; calls by dose curve; note: nearly all actives have a fitted effect of over 25% in size; note: potency is the fitted concentration of half-maximal effect). The method in brief: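 Here HEK293T cells with the ATAD5 luciferase reporter are incubated with test compounds for 15.5 hr, and cytotoxicity is then gauged by measuring protease activity in live cells using fluorescence.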
(qHTS replaces the single test concentration by a dilution series.)

A short description of assay [3]: qHTS assay for small molecule disruptors of the mitochondrial membrane potential - cell viability (AID 720634; calls by dose curve; note: nearly all actives have a fitted effect of over 20% in size; note: potency is the fitted concentration of half-maximal effect). A digest of the protocol:
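Viability of HepG2 cells is scored from ATP content by luminescence; cells are exposed to compound for 1 hr at 37 C and 5% CO2, then dosed with m-MPI dye before the CellTiter-Glo reagent.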

Assay [4] is described as follows: qHTS assay to test for compound auto fluorescence at 590 nm (red) in HepG2 cells (AID 720674). The method in brief:
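Red autofluorescence (Ex/Em 540/590 nm, Rose Bengal sodium equivalents) was measured in HepG2 cells, 2,000 per well in MEM plus 10% FBS, plated overnight at 37 C. Readings were taken 1 hr after adding 23 nL compound or DMSO, at 37 C and 5% CO2.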

The nature of assay [5]: qHTS assay to test for compound auto fluorescence at 535 nm (green) in HepG2 cells (AID 720675).
Assay [6] can be described thus: qHTS assay to test for compound auto fluorescence at 460 nm (blue) in HEK293 cell free culture (AID 720681). The method in brief:
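Blue fluorescence (Ex 405/Em 460 nm, triamterene-equivalent) was read immediately after pin transfer of compound or DMSO into medium (DMEM, 10% FBS) without cells.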

A short description of assay [7]: qHTS assay to test for compound auto fluorescence at 535 nm (green) in HEK293 cell free culture (AID 720682). The method in brief:
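Measurement is a direct plate read of green fluorescence (485 nm in, 535 nm out) after compound addition to serum-supplemented DMEM lacking cells, with fluorescein used to express intensities.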

Assay [8] is described as follows: qHTS assay to test for compound auto fluorescence at 590 nm (red) in HEK293 cell free culture (AID 720683). The method in brief: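 Red-channel autofluorescence of compounds in culture medium (DMEM, 10% FBS), no cells, measured at 540/590 nm. Rose Bengal sodium is the reference fluorophore for equivalence.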
Assay [9] in a line: qHTS assay to test for compound auto fluorescence at 460 nm (blue) in HepG2 cell free culture (AID 720685). The method in brief: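 Cell-free plates of MEM plus 10% FBS received 23 nL compound or DMSO vehicle; blue-channel (405/460 nm) intensity scored against triamterene as reference fluorophore.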
A short description of assay [10]: qHTS assay to test for compound auto fluorescence at 460 nm (blue) in HepG2 cells (AID 720687). A digest of the protocol:
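Blue-channel autofluorescence (Ex/Em 405/460 nm, triamterene-equivalent) was measured after 1 hr compound exposure at 37 C, 5% CO2. Cells were HepG2, plated overnight at 37 C in MEM plus 10% FBS.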

Assay [11] in a line: qHTS assay to identify small molecule antagonists of the glucocorticoid receptor (GR) signaling pathway - cell viability counter screen (AID 720693). Note: nearly all actives have a fitted effect of over 55% in size. Note: potency is the fitted concentration of half-maximal effect.
The nature of assay [12]: qHTS assay to identify small molecule antagonists of the thyroid receptor (TR) signaling pathway (AID 743065). Note: nearly all actives have a fitted effect of over 55% in size. Note: potency is the fitted concentration of half-maximal effect. A digest of the protocol: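 Antagonism measured as loss of luciferase signal in GH3 cells stably carrying a TRE-luciferase reporter, co-treated with compound and T3 (1 nM final) for 23.5 h at 37 C. Viability was read in the same well by CellTiter-Fluor.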
A short description of assay [13]: qHTS assay to identify small molecule antagonists of the estrogen receptor alpha (ER-alpha) signaling pathway - cell viability counter screen (AID 743074; calls by dose curve;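 note: HEK293 cells carrying ER-alpha-UAS-bla reporter stimulated with 17beta-estradiol; nearly all actives have a fitted effect of over 45% in size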; note: potency is the fitted concentration of half-maximal effect).
The nature of assay [14]: qHTS assay to identify small molecule antagonists of the estrogen receptor alpha (ER-alpha) signaling pathway using the BG1 cell line - cell viability counter screen (AID 743081).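 Note: compound given together with 17beta-estradiol as the ER stimulus; series mostly up to about 70 µM; nearly all actives have a fitted effect of over 45% in size.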
For the next assay, the target named is Aromatase (Homo sapiens) (UniProt P11511). Briefly: qHTS assay to identify aromatase inhibitors (AID 743083). Note: nearly all actives have a fitted effect of over 55% in size. Note: potency is the fitted concentration of half-maximal effect.
Sequence of Aromatase (Homo sapiens) (P11511 whole entry, looked up): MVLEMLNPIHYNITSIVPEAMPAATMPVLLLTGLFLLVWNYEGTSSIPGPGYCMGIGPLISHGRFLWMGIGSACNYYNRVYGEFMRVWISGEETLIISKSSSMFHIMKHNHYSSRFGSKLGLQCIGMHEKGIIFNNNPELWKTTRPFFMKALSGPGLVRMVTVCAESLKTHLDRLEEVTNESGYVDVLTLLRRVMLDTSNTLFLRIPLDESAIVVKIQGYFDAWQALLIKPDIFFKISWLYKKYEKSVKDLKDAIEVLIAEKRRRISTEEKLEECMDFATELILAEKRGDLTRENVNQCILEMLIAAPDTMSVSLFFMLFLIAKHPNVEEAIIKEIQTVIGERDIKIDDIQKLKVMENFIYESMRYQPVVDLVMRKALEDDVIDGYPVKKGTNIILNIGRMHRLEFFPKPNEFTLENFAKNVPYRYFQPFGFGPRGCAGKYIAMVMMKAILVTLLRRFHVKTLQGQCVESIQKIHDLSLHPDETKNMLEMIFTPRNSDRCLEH
Assay [15] can be described thus: qHTS assay to identify aromatase inhibitors - cell viability counter screen (AID 743084).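 Note: cells stimulated with testosterone during compound exposure; nearly all actives have a fitted effect of over 55% in size.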 Note: potency is the fitted concentration of half-maximal effect.
Assay [16] deals with Aryl hydrocarbon receptor (Homo sapiens) (UniProt P35869). The experiment in a line: qHTS assay to identify small molecule that activate the aryl hydrocarbon receptor (AhR) signaling pathway (AID 743085).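 Note: HG2L7.5c1 human HepG2 liver cells with stably integrated DRE-driven firefly reporter; series mostly up to about 70 µM; nearly all actives have a fitted effect of over 15% in size.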 The method in brief: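 24 h compound exposure, 37C, HepG2-derived HG2L7.5c1 cells with DRE-responsive luciferase. Readouts: fluorescence viability, then luminescence at room temperature after 30 min.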
Sequence of Aryl hydrocarbon receptor (Homo sapiens) (P35869 whole entry, looked up): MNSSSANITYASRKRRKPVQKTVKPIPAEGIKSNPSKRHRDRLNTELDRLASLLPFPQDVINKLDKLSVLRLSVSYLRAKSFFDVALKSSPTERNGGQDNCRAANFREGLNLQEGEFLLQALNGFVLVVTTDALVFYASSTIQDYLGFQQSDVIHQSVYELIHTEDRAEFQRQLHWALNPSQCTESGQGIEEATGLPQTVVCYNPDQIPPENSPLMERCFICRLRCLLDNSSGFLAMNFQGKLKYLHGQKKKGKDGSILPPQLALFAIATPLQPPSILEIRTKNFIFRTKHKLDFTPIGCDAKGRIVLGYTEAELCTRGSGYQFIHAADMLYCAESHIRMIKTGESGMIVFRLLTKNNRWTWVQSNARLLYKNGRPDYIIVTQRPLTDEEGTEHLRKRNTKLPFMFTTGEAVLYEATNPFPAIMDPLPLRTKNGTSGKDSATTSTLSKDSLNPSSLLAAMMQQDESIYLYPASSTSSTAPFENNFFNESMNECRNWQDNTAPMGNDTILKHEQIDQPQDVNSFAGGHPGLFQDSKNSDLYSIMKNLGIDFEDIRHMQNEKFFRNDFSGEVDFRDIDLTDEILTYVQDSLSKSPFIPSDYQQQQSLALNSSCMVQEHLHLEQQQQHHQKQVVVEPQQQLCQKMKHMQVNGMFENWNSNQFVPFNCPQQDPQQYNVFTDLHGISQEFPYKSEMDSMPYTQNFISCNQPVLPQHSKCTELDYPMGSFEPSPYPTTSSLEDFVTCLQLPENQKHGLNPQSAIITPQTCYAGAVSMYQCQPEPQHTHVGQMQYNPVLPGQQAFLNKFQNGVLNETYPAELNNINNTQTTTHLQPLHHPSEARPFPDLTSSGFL

Assay [17] in a line: qHTS assay to identify small molecule phospholipidosis (PLD) inducers (AID 1259344; active = well fitted curve in the direction sought with a large enough effect; an effect the other way counts as inactive or inconclusive). A digest of the protocol: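 Accumulated phospholipid, stained red by LipidTOX during 24 h compound treatment of HepG2 cells at 37 C, is quantified from images as pit number and intensity, normalised per cell using Hoechst-stained nuclei.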
Assay [18] in a line: qHTS assay to test for compound auto fluorescence at 535 nm (green) in HepG2 cell free culture (AID 720686).
For assay [19], the system named is thyroid hormone receptor (rat, GH3 cells). Briefly: qHTS assay to identify small molecule agonists of the thyroid receptor (TR) signaling pathway (AID 743066; calls by dose curve).

“And” between values parts separate entries of the source, which are not always exact repeats. Equal values may be shown once. Results filed as inconclusive are left out. More than one record can exist for a structure, and the calls need not agree. The source made the active and inactive calls. Unless noted, calls come from the whole dose curve; as a rule, active = well fitted curve in the direction sought with a large enough effect in the repeat runs; inconclusive = weak or mixed curves; inactive = no such curve, though single readings can be large; an effect the other way counts as inactive or inconclusive.

For the compound `Oc1cc[c]([Hg][Cl])cc1`, the Potency was 4.22 µM (active) and 8.41 µM (active) in [1]; 11.9 µM (active) and 13.3 µM (active) in assay [2]; 16.8 µM (active) in assay [3]; 6.74 µM (active) and 19 µM (active) in [11]; 422 nM (active) and 531 nM (active) in assay [12]; 21.3 µM (active) and inactive in assay [13]. Moreover, the Potency with Aromatase (Homo sapiens) is 6.68 µM (active) and 13.3 µM (active); in [15] it was 6.68 µM (active) and 11.9 µM (active). Further, the compound was called inactive in assay [4] and in assay [8]. Moreover, the Potency result in assay [5], in assay [6], in assay [7], in [9], in [10] and in assay [14] was “inactive” in each case. In addition, the Potency entry in [16] and in assay [17] was “inactive” in each case.
As for `COC([CH2][Hg])CNC(=O)c1ccccc1OCC(=O)O` (centres undefined), the Potency entry in assay [3], in [5], in [6], in assay [7], in [9] and in assay [18] was “inactive” in each case. Moreover, the Potency result (in assay [10]; in assay [11]; in assay [13]; in [14]; with Aromatase (Homo sapiens); in assay [15]) was “inactive” in each case. Also, the Potency entry in assay [17] was “inactive”. Also, the compound was classed as inactive in [4] and in assay [8].
As to `C[N+]1(C)CCCCC1COC(=O)C(O)(c1ccccc1)c1ccccc1` (centres undefined), the Potency result in [1], in assay [2], in assay [3], in assay [6], in assay [7] and in assay [9] was “inactive” throughout. Also, the Potency entry (in assay [18]; in assay [10]; in assay [11]; in [13]; in [14]; with Aromatase (Homo sapiens)) was “inactive” each time. Moreover, the Potency entry in assay [15], in [16] and in assay [17] was “inactive” throughout. Besides, the outcome in assay [4] and in assay [8] was inactive.
As for `NC1=NC(=O)N2CC12` (centres undefined), the Potency result in assay [1], in assay [2], in assay [3], in assay [5], in assay [6] and in assay [7] was “inactive” each time. Also, the Potency result in [9], in [18], in assay [10], in [11], in [12] and in assay [19] was “inactive” throughout. Moreover, the Potency result (in assay [13]; in assay [14]; with Aromatase (Homo sapiens); in [15]; in assay [16]; in assay [17]) was “inactive” throughout. Further, the compound was called inactive in assay [4] and in assay [8].
As to `O=C1CCO1`, the Potency result in assay [1], in assay [2], in assay [3], in assay [5], in [6] and in assay [7] was “inactive” in each case. Also, the Potency entry in [9], in assay [18], in [10], in [11], in assay [12] and in [19] was “inactive” each time. The Potency result (in [14]; in the assay with Aromatase (Homo sapiens); in [15]; in [16]; in assay [17]) was “inactive” each time. The outcome in [4] and in [8] was inactive.
Take `CN1[C@H]2CC[C@@H]1[C@@H](C(=O)O)[C@@H](OC(=O)c1ccccc1)C2`: the Potency result in assay [1], in assay [2], in assay [3], in assay [5], in assay [6] and in assay [7] was “inactive” each time. For the same compound, the Potency result in assay [9], in [18], in [10], in assay [11], in assay [12] and in [19] was “inactive” in each case. Further, the Potency entry (in assay [13]; in assay [14]; in the assay with Aromatase (Homo sapiens); in assay [15]; in assay [16]; in assay [17]) was “inactive” throughout. The compound was called inactive in assay [4] and in assay [8].
Turning to `CC(=O)[C@H]1CC[C@H]2[C@@H]3CC[C@@H]4C[C@H](O)CC[C@]4(C)[C@H]3CC[C@]12C`, the Potency result in assay [1], in assay [2], in assay [3], in assay [5], in assay [6] and in assay [7] was “inactive” throughout. Also, the Potency result in [9], in [18], in assay [10], in assay [11], in assay [19] and in [13] was “inactive” throughout. The Potency result (in assay [14]; with Aromatase (Homo sapiens); in assay [15]; in assay [16]; in assay [17]) was “inactive” throughout. In addition, the compound was classed as inactive in [4] and in assay [8]. In addition, in assay [12], the Potency is 13.3 µM (active).

The record behind these values is PubChem BioAssay (Tox21).
